According to PubChem BioAssay (NCATS):
Results filed as inconclusive are left out. Calls of active or inactive are those of the source. Calls follow the shape of the dose curve; as a rule, active = well fitted curve in the direction sought with a large enough effect; inconclusive = small, poorly fitted or top-dose-only effect, or another doubt; inactive = no such curve, though single readings can be large; an effect the other way counts as inactive or inconclusive.

Experiments:
HACAT = experiment: qHTS assay to identify novel small-molecules to repurpose for Merkel cell carcinoma treatment (AID 1296009); details: MCC and control cell lines, CellTiter-Glo viability, 72 h; also: nearly all actives have a fitted effect of over 60% in size
Procedure, shortened: (§1)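 After compound transfer in DMSO, plates were kept 72 hr at 37 degree celsius. Luminescent ATP signal from CellTiter-Glo served as viability measure, normalized against DMSO and no-cell controls.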

HEK293T = experiment: as above; details: MCC and control cell lines, CellTiter-Glo viability, 72 h; series mostly up to 44.8 µM
Procedure, shortened: as §1

NIH3T3 = experiment: as above; details: MCC and control cell lines, CellTiter-Glo viability, 72 h; at 44.8 µM (top of the series) unless noted
Procedure, shortened: as §1

C33A = experiment: Primary qHTS to identify gynecologic anti-cancer compounds using libraries of approved drugs and bioactive compounds (AID 1345084); details: Gynecologic cancer cell panel viability, ATPlite luminescence, 48 h; series mostly up to 57.5 µM; also: % is scaled to controls: 0 for no effect and ±100 for the full control effect; nearly all actives have a fitted effect of over 55% in size
Procedure, shortened: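 Luminescence from the ATPlite ATP-monitoring reagent indicates viable cell number; lower signal means cytotoxicity. Cells received compound 16 h after seeding and were exposed for 48 h across five concentrations.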

[1] = at 44.8 µM (top of the series) unless noted

C=C(C)C(=O)O[C@H]1C[C@@](C)(OC(C)=O)[C@@]2(O)CC[C@@](C)(O)[C@H](OC(C)=O)[C@@]23OC(=O)C(COC)=C13
inactive: outcome (HACAT; [1]) inactive [at 17.4 µM] | Potency (HEK293T) | outcome (NIH3T3) inactive [at 17.4 µM] | Potency (C33A)

C[C@@H]1O[C@@H](O[C@@H]2[C@@H](O)[C@H](O[C@@H]3[C@@H](O)[C@@H](O)[C@H](O[C@H]4[C@H](OC(=O)[C@]56CCC(C)(C)C[C@H]5C5=CCC7[C@@]8(C)C[C@H](O)[C@H](O[C@@H]9O[C@H](C(=O)O)[C@@H](O)[C@H](O)[C@H]9O)[C@@](C)(CO)C8[C@H](O)C[C@@]7(C)[C@]5(C)CC6)OC[C@H](O)[C@@H]4O)O[C@H]3C)OC[C@H]2O)[C@H](O)[C@H](O)[C@H]1O (stereo partly specified)
inactive: outcome (HACAT; [1]) inactive [at 9.27 µM] | outcome (HEK293T) inactive [at 9.27 µM] | outcome (NIH3T3) inactive [at 9.27 µM] | activity change, negative = cytotoxicity (C33A) -3.84% [at 6.55 µM]

CC(C)(O)CNc1nc(Nc2ccnc(C(F)(F)F)c2)nc(-c2cccc(C(F)(F)F)n2)n1
inactive: outcome (HACAT; at 17.4 µM (top of the series)) | outcome (HACAT; at 44.8 µM (top of the series)) | Potency (C33A)

CCS(=O)(=O)N1CCC([C@@H](C)n2c(C)c(C(=O)NCc3c(OC)cc(C)[nH]c3=O)c3ccccc32)CC1
inactive: outcome (HACAT; [1]) | Potency (HEK293T) | outcome (NIH3T3) | Potency (C33A)

COc1cc(NC(=O)c2ccccn2)ccc1Cl
inactive: outcome (HACAT; [1]) | Potency (HEK293T) | outcome (NIH3T3) | Potency (C33A)

CC1C(=O)CC2C3C(O)CC(C(=O)O)C12CC3(C)C (stereo unspecified)
inactive: outcome (HACAT; [1]) | Potency (HEK293T) | outcome (NIH3T3) | Potency (C33A)

C=CCc1ccc(O[C@@H]2O[C@H](CO)[C@@H](O)[C@H](O)[C@H]2O)c(OC)c1
inactive: outcome (HACAT; [1]) | Potency (HEK293T) | outcome (NIH3T3) | Potency (C33A)

CC1(C)OC(=O)C(OCC2CC2)=C1c1ccc(S(C)(=O)=O)cc1
inactive: outcome (HACAT; [1]) | Potency (HEK293T) | outcome (NIH3T3) | Potency (C33A)

CO[C@@H]1COCC[C@@H]1N[C@@H]1CC[C@@](C(=O)N2CCc3ncc(C(F)(F)F)cc3C2)(C(C)C)C1
inactive: outcome (HACAT; at 17.4 µM (top of the series)) | outcome (HACAT; at 44.8 µM (top of the series)) | Potency (HEK293T) | Potency (C33A)

CC(=O)O[C@@H]1[C@H](O[C@@H]2O[C@H](CO)[C@@H](O)[C@H](O)[C@H]2O)[C@@H](O[C@@H]2O[C@@H](C)[C@H](O)[C@@H](O[C@@H]3O[C@H](CO)[C@@H](O)[C@H](O)[C@H]3O)[C@H]2O)[C@H](OC(=O)C23CCC4(C)C(=CCC5C6(C)CC(O)C(O[C@@H]7O[C@H](C(=O)O)[C@@H](O)[C@H](O)[C@H]7O)C(C)(C(=O)O)C6CCC54C)C2CC(C)(C)CC3O)O[C@@H]1C (stereo partly specified)
inactive: outcome (HACAT; [1]) inactive [at 9.27 µM] | outcome (HEK293T) inactive [at 9.27 µM] | outcome (NIH3T3) inactive [at 9.27 µM] | activity change, negative = cytotoxicity (C33A) 3.56% [at 6.55 µM]

C=C1C[C@]23C[C@H]1CC[C@H]2[C@@]12C=C[C@H](O)[C@@](C)(C(=O)O1)[C@H]2[C@@H]3C(=O)O
inactive: outcome (HACAT; [1]) | Potency (HEK293T) | outcome (NIH3T3) | Potency (C33A)

CC(=O)NCCCCn1c2c(c3ccccc31)C(=O)NCC2
inactive: outcome (HACAT; [1]) | Potency (HEK293T) | outcome (NIH3T3) | Potency (C33A)

C=C[C@H]1[C@H](O[C@@H]2O[C@H](CO)[C@@H](O)[C@H](O)[C@H]2O)OC=C2C(=O)OCC[C@]21O
inactive: outcome (HACAT; [1]) | Potency (HEK293T) | outcome (NIH3T3) | Potency (C33A)

C[C@]12CCC[C@](C)(C(=O)O)C1CCC13C=C(CO)C(CCC12)C3 (stereo partly specified)
inactive: outcome (HACAT; [1]) | Potency (HEK293T) | outcome (NIH3T3) | Potency (C33A)

C=C[C@@]1(C)CC(=O)C2[C@](C)(O1)[C@@H](OC(C)=O)[C@@H](O)[C@H]1C(C)(C)CCC[C@]21C (stereo partly specified)
inactive: outcome (HACAT; [1]) inactive [at 9.27 µM] | outcome (HEK293T) inactive [at 9.27 µM] | outcome (NIH3T3) inactive [at 9.27 µM] | activity change, negative = cytotoxicity (C33A) 11.6% [at 11.6 µM]

CC(C#N)C(C)O[C@@H]1O[C@H](CO)[C@@H](O)[C@H](O)[C@H]1O (stereo partly specified)
inactive: outcome (HACAT; [1]) | Potency (HEK293T) | outcome (NIH3T3) | Potency (C33A)

C=C1C(OC(C)=O)C(=O)C2C(C)(C)C(OC(C)=O)CCC2(C)C1CC(OC(C)=O)/C(C)=C/COC(C)=O (stereo unspecified)
inactive: outcome (HACAT; [1]) inactive [at 17.4 µM] | Potency (HEK293T) | outcome (NIH3T3) inactive [at 17.4 µM] | Potency (C33A)

COC1CCCC/C(C)=C/C2C=C(C)C(C)C3C(CC(C)C)NC(=O)C23C(=O)C1 (stereo unspecified)
inactive: outcome (HACAT; [1]) inactive [at 17.4 µM] | Potency (HEK293T) | outcome (NIH3T3) inactive [at 17.4 µM] | Potency (C33A)

CCOc1nc2cccc(C(=O)OCc3oc(=O)oc3C)c2n1Cc1ccc(-c2ccccc2-c2noc(O)n2)cc1
inactive: outcome (HACAT; [1]) | Potency (HEK293T) | outcome (NIH3T3) | Potency (C33A)

COc1cc(CCc2ccccc2)c(C(=O)O)c2c1CC(C(C)(C)O)O2 (stereo unspecified)
inactive: outcome (HACAT; [1]) | Potency (HEK293T) | outcome (NIH3T3) | Potency (C33A)

C=C1C(=O)OC2CC(C)=C(C(C)CCCO[C@@H]3O[C@H](CO)[C@@H](O)[C@H](O)[C@H]3O)C(O)C12 (stereo partly specified)
inactive: outcome (HACAT; [1]) inactive [at 17.4 µM] | Potency (HEK293T) | outcome (NIH3T3) inactive [at 17.4 µM] | Potency (C33A)

CC(C)C1=CCC(C)(O)C(OC2OC(CO)C(O)C(O)C2O)C1 (stereo unspecified)
inactive: outcome (HACAT; [1]) | Potency (HEK293T) | outcome (NIH3T3) | Potency (C33A)

CC(=O)N[C@H]1CCN(c2ccc(C3=NOC(CN[S+](=O)([O-])C(C)C)C3)cc2F)C1 (stereo partly specified)
inactive: outcome (HACAT; [1]) | Potency (HEK293T) | outcome (NIH3T3) | Potency (C33A)
